Assay results as given in ChEMBL document CHEMBL1961873, “Compounds: GSK PKIS; Assays: Nanosyn kinase panel” (2012).

Key:
[1] = target: Protein kinase C gamma type (Homo sapiens) (UniProt P05129); conditions: at 1 µM;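 further: each value is an averaged percent inhibition of the enzyme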
[2] = target: T1, Protein kinase C iota type (Homo sapiens) (UniProt P41743); conditions: at 0.1 µM
T1 sequence (whole entry): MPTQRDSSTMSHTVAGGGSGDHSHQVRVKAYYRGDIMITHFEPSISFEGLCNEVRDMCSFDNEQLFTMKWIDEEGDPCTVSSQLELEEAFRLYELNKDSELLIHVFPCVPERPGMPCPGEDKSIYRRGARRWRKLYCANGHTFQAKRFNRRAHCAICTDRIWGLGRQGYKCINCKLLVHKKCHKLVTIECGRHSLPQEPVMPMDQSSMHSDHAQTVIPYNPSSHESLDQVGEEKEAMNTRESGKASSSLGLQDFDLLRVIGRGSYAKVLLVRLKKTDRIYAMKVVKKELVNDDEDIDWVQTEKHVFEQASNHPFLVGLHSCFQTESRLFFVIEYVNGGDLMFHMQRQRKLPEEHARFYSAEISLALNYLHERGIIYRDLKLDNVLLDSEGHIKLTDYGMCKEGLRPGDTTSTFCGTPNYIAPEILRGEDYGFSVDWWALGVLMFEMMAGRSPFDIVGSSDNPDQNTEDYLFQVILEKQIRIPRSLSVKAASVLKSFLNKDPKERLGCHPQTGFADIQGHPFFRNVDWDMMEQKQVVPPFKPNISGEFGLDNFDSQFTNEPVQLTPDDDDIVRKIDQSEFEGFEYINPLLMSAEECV

[3] = target: T1, Protein kinase C iota type (Homo sapiens); conditions: at 1 µM
[4] = target: Protein kinase C theta type (Homo sapiens) (UniProt Q04759); conditions: at 0.1 µM
[5] = target: Protein kinase C theta type (Homo sapiens) (UniProt Q04759); conditions: at 1 µM
[6] = target: Protein kinase C beta type (Homo sapiens) (UniProt P05771); conditions: at 0.1 µM
[7] = target: Protein kinase C beta type (Homo sapiens) (UniProt P05771); conditions: at 1 µM
[8] = target: T2, Serine/threonine-protein kinase D1 (Homo sapiens) (UniProt Q15139); conditions: at 0.1 µM
T2 sequence (whole entry): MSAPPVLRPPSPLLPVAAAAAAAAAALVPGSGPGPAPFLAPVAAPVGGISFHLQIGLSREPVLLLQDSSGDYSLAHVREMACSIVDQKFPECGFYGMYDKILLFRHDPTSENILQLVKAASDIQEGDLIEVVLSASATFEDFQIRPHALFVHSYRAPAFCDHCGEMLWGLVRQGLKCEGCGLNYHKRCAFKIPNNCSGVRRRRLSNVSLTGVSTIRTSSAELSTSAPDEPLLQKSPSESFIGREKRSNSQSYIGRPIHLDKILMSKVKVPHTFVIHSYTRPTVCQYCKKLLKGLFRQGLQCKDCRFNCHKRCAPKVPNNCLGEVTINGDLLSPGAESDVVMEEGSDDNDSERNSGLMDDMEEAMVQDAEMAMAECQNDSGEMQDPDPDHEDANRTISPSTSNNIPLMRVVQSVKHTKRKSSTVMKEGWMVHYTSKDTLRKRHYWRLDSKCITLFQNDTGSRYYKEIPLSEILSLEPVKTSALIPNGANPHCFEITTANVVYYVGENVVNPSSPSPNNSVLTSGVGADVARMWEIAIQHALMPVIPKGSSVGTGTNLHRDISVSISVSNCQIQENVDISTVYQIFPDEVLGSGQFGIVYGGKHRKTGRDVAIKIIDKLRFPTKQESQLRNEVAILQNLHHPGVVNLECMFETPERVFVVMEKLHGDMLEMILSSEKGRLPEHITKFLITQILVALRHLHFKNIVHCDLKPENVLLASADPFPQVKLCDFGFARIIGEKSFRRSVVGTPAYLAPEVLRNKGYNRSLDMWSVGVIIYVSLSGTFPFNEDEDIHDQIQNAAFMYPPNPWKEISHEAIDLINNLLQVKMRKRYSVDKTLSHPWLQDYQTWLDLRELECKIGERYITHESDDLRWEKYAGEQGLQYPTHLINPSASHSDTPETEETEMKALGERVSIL

[9] = target: T2, Serine/threonine-protein kinase D1 (Homo sapiens); conditions: at 1 µM
[10] = target: T3, Serine/threonine-protein kinase D2 (Homo sapiens) (UniProt Q9BZL6); conditions: at 0.1 µM;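 further: reported percent inhibition values are means, part of the GSK PKIS kinase panel screen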
T3 sequence (whole entry): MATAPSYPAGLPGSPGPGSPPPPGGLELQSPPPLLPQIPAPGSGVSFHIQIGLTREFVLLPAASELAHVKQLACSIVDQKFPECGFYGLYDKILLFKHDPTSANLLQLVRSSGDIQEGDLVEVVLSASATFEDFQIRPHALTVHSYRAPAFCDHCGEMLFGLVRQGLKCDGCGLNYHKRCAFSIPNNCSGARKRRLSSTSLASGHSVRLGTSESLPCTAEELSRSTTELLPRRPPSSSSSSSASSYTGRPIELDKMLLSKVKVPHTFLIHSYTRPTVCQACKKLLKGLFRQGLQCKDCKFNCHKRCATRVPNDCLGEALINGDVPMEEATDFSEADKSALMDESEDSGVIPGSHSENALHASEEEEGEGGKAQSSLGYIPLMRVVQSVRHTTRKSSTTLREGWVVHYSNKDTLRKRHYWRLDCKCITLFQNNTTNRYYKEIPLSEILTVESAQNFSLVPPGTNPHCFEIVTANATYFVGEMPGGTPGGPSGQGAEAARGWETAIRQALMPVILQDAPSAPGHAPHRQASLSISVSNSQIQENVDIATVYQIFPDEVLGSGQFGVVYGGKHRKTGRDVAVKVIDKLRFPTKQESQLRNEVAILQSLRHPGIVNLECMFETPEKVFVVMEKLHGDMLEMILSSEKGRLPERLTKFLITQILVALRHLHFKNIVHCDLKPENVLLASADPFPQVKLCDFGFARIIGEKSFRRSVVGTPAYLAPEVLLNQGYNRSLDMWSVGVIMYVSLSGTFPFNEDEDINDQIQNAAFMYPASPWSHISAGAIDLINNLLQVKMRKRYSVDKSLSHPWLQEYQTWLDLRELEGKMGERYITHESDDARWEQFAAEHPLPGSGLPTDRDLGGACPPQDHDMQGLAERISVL

Sequence of Protein kinase C beta type (Homo sapiens) (P05771 2-671 limits assumed): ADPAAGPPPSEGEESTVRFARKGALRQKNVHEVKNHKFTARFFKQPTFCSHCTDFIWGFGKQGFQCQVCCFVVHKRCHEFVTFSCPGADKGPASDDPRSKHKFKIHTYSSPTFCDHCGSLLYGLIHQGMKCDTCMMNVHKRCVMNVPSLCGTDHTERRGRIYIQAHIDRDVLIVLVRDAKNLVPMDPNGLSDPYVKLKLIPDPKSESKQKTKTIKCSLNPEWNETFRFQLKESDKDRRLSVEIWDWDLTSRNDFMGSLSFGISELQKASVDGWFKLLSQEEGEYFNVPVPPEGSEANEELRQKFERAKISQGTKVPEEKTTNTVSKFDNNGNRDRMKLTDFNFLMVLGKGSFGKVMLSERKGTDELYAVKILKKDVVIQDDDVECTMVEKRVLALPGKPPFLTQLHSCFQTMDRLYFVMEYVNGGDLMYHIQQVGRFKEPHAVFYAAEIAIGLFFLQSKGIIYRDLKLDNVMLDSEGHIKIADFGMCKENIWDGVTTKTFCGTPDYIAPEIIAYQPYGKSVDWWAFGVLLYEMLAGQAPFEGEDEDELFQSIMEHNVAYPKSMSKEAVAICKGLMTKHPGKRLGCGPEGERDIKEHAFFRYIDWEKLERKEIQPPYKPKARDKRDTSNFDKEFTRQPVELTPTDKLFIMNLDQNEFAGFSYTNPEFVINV
Sequence of Protein kinase C theta type (Homo sapiens) (Q04759 whole entry, looked up): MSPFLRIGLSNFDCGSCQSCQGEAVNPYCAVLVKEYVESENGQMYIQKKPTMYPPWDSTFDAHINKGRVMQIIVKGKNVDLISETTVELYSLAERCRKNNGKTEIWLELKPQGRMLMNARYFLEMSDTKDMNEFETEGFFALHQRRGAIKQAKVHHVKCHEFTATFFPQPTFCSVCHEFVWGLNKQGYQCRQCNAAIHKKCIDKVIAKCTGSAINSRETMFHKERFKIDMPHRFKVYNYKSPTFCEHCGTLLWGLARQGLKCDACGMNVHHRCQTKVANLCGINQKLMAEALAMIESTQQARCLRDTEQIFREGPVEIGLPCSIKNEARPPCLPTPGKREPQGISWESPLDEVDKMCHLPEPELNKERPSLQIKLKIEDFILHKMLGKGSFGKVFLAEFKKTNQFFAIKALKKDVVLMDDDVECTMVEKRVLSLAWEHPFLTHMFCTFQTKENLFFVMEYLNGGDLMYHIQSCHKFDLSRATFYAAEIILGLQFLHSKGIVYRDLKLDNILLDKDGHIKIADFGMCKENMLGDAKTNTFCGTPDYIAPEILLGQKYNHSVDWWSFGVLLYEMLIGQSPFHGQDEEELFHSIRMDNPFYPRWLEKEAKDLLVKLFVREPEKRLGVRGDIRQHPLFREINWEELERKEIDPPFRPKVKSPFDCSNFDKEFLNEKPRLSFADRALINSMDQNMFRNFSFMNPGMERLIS

SMILES | inhibition [1] | inhibition [2] | inhibition [3] | inhibition [4] | inhibition [5] | inhibition [6] | inhibition [7] | inhibition [8] | inhibition [9] | inhibition [10]
COc1cccc(/C=N/Nc2ncnc3c2cnn3-c2cccc(OC)c2)c1 | 6.32% | 1.63% | 1.72% | 1.69% | 4% | 0.47% | 1.93% | 3.52% | 8.09% | 2.74%
CCc1cccc(CC)c1/C=C/c1cncc(C(=O)NC)c1 | 2.81% | 2.1% | 3.47% | 1.41% | -0.25% | 0.14% | -0.35% | 2.52% | 6.44% | 3.28%
Cc1nnc(-c2ccc(C)c(-c3ccc(C(=O)NCc4ccc(Cl)cc4)cc3)c2)o1 | 3.88% | 2.2% | 0.35% | 1.83% | 3.97% | 1.36% | 3.21% | 1% | 0.36% | 0.28%
CS(=O)(=O)CCNCc1ccc(-c2ccc3ncnc(Nc4ccc(OCc5ccccc5)c(Br)c4)c3c2)o1 | -0.13% | 2.91% | 2.72% | 2.31% | 2.41% | 0.97% | 1.27% | 0.19% | -0.25% | 0.64%
COc1cc(C)c(N(C)C(=O)CN(C)C)cc1Nc1nc(Nc2cccc(F)c2C(N)=O)c2cc[nH]c2n1 | 0.07% | 0.9% | 1.43% | -0.27% | -0.14% | 0.9% | 0.92% | -1.96% | -0.45% | -2.04%
CN(C)CCCNc1nccc(-c2c(-c3ccc(F)cc3)nn3cc(C(F)(F)F)ccc23)n1 | 4.68% | 0.91% | 2.26% | 0.23% | 0.19% | 0.57% | 3.33% | -1.67% | 0.04% | -1.36%
Fc1ccc(-c2c(-c3ccncc3)nc3n2CCS3)cc1 | 4.08% | 1.39% | 1.01% | 1.55% | 4.99% | 1.11% | 3.63% | -0.81% | 2.14% | -0.29%
NC(=O)c1ccc(Oc2nccc(-c3c(-c4ccc(F)cc4)ncn3C3CCNCC3)n2)cc1 | 2.68% | 2.53% | 1.91% | 3.83% | 3.82% | 1.9% | 5.22% | 4.57% | 6.71% | 4.04%
CCc1ccc(Oc2nccc(-c3c(-c4ccc(F)cc4)ncn3C3CCNCC3)n2)cc1 | 10.9% | 0.16% | 1.79% | 4% | 8.13% | 2.37% | 9.56% | 3.88% | 13% | 4.63%
c1ccc(Oc2ccc(Nc3ncc(-c4ccccc4)o3)cc2)cc1 | 3.46% | 1.87% | 0.57% | 1.08% | 0.33% | 0.45% | 1.67% | 2.12% | 4.49% | 1.43%
Fc1ccc(-c2ncn(C3CCNCC3)c2-c2ccnc(Oc3ccc(Oc4ccccc4)cc3)n2)cc1 | 4.82% | 1.22% | 2.19% | 1.9% | 3.54% | 2.63% | 12.4% | 5.08% | 8.65% | 4.63%
COc1cccc(-n2cnc3c(N/N=C/c4ccncc4)ncnc32)c1 | 3.14% | 0.58% | -0.97% | 0.62% | 4.42% | 2.34% | 2.1% | -2.1% | -5.45% | -4.34%
C[C@@H](Oc1cc(-n2cnc3ccc(OCC4CCN(C)CC4)cc32)sc1C(N)=O)c1ccccc1Cl | 6.3% | 1.84% | 2.7% | 4.47% | 15.3% | 3.47% | 11.6% | 6.16% | 12% | 7.73%
COc1cc2ncn(-c3cc(OCc4ccccc4C(F)(F)F)c(C(C)=O)s3)c2cc1OC | 0.33% | 0.95% | 1.41% | 1.39% | 0.74% | 0.72% | 0.23% | 3.39% | 5.09% | 2.5%
Cc1ccc(C(=O)NC(C)C)cc1-c1ccc(C(=O)NCC2CC2)cc1 | -2.88% | -0.44% | -0.8% | -1.25% | -1.29% | -0.65% | -0.9% | -3.39% | -3.57% | -1.97%
NS(=O)(=O)c1ccc(N/N=C2\C(=O)Nc3ccc(-c4cnco4)cc32)cc1 | 4.1% | 1% | 0.97% | 1.05% | 2.96% | 0.38% | 1.12% | -1.79% | 12.6% | -0.15%
CN1CCN(CCCNc2nc3ccc(Oc4ccc(NC(=O)Nc5cc(C(F)(F)F)ccc5F)cc4)cc3[nH]2)CC1 | 2.83% | 1.14% | 1.05% | -0.2% | -0.32% | 2.09% | 2.68% | -0.88% | -1.77% | -2.52%
